Laboratory results as given in PubChem BioAssay (NCI).
About 83,000 compounds went through this panel and 20% of them were active in at least one assay; those are over-represented in the sample as a whole.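 A percent growth of 40 corresponds to 60% growth inhibition; 0 means no net growth; -100 means all cells died. Active threshold: below 10.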 The source made the active and inactive calls.

Legend:
Test in all cases: NCI-60 one-dose screen, 48 h (100 = growth as untreated, 0 = no growth, -100 = all killed)
Settings in all cases: 10 µM unless noted
SR leukemia = test system: SR leukemia
RPMI-8226 leukemia = test system: RPMI-8226 leukemia
OVCAR-8 ovarian = test system: OVCAR-8 ovarian
OVCAR-4 ovarian = test system: OVCAR-4 ovarian
SK-OV-3 ovarian = test system: SK-OV-3 ovarian
IGROV1 ovarian = test system: IGROV1 ovarian
OVCAR-3 ovarian = test system: OVCAR-3 ovarian
HS 578T breast = test system: HS 578T breast
NCI/ADR-RES ovarian = test system: NCI/ADR-RES ovarian
T-47D breast = test system: T-47D breast
BT-549 breast = test system: BT-549 breast
MDA-MB-435 melanoma = test system: MDA-MB-435 melanoma
SW-620 colon = test system: SW-620 colon
MCF7 breast = test system: MCF7 breast
HCT-116 colon = test system: HCT-116 colon
HCC-2998 colon = test system: HCC-2998 colon
KM12 colon = test system: KM12 colon
OVCAR-5 ovarian = test system: OVCAR-5 ovarian

Measured: growth

Nc1ncnc2c1C(c1ccc([N+](=O)[O-])cc1)c1sc3c(F)cccc3c1O2 (stereo not given)
inactive: SR leukemia 94.3% | RPMI-8226 leukemia 103% | OVCAR-8 ovarian 102% | OVCAR-4 ovarian 99.8% | SK-OV-3 ovarian 109% | IGROV1 ovarian 85.6% | OVCAR-3 ovarian 110% | HS 578T breast 89.2% | NCI/ADR-RES ovarian 101% | T-47D breast 71.7% | BT-549 breast 111% | MDA-MB-435 melanoma 101% | SW-620 colon 98.3% | MCF7 breast 21.9% | HCT-116 colon 101% | HCC-2998 colon 115% | KM12 colon 92.8%

CCOC(=O)C(=CCC(C)C)C(=O)OCC
inactive: SR leukemia 119% | RPMI-8226 leukemia 99% | OVCAR-8 ovarian 109% | OVCAR-4 ovarian 95.2% | SK-OV-3 ovarian 98.5% | IGROV1 ovarian 104% | OVCAR-3 ovarian 99.5% | HS 578T breast 98.6% | NCI/ADR-RES ovarian 93.8% | T-47D breast 88.2% | MDA-MB-435 melanoma 99.7% | SW-620 colon 105% | MCF7 breast 99.5% | HCT-116 colon 98.9% | HCC-2998 colon 92.4% | KM12 colon 110%

CON1CCC[C@]2(C)[C@H]3CC[C@@H]4[C@H]5[C@@H](O)C(C)(C)CC[C@]5(CO)CC[C@@]4(C)[C@]3(C)CC[C@H]2C1(C)C
inactive: SR leukemia 88.4% | RPMI-8226 leukemia 89.1% | OVCAR-8 ovarian 95.2% | OVCAR-5 ovarian 102% | OVCAR-4 ovarian 100% | IGROV1 ovarian 103% | OVCAR-3 ovarian 104% | HS 578T breast 108% | T-47D breast 79.8% | BT-549 breast 115% | MDA-MB-435 melanoma 94.5% | SW-620 colon 98.4% | MCF7 breast 98.5% | HCT-116 colon 88.6% | HCC-2998 colon 103% | KM12 colon 105%

COc1ccc(-c2ccc(-c3ccc(C(=N)N)cn3)s2)cc1Cl
active: SR leukemia 0.301% | RPMI-8226 leukemia -41.6% | OVCAR-8 ovarian -50.5% | OVCAR-4 ovarian -82.8% | IGROV1 ovarian -83% | OVCAR-3 ovarian -38.1% | HS 578T breast -68.5% | NCI/ADR-RES ovarian 0.998% | T-47D breast -43.4% | MDA-MB-435 melanoma -96.9% | SW-620 colon -87.5% | MCF7 breast -68.9% | HCT-116 colon -62.6% | HCC-2998 colon -80.9% | KM12 colon -45.3%
inactive: SK-OV-3 ovarian 100% | BT-549 breast 107%

COc1ccc(/C=C/C(=O)c2cc3c(N)c(C(=O)Nc4ccccc4)sc3nc2C)cc1
active: RPMI-8226 leukemia -13.3% | OVCAR-8 ovarian 3.29% | OVCAR-3 ovarian -16.6% | NCI/ADR-RES ovarian 2.9% | MDA-MB-435 melanoma -23.9% | MCF7 breast 7.19% | HCT-116 colon 8.12% | KM12 colon 6.61%
inactive: SR leukemia 23.4% | OVCAR-4 ovarian 49.3% | SK-OV-3 ovarian 33% | IGROV1 ovarian 31% | HS 578T breast 14.6% | T-47D breast 46.7% | SW-620 colon 18% | HCC-2998 colon 11.7%

CC(=O)OC[C@]12CCC(C)(C)C=C1[C@H]1CC[C@@H]3[C@@]4(C)CCCNC(C)(C)[C@@H]4CC[C@@]3(C)[C@]1(C)CC2
active: RPMI-8226 leukemia -4.32%
inactive: SR leukemia 13.7% | OVCAR-8 ovarian 71.9% | OVCAR-5 ovarian 96.7% | OVCAR-4 ovarian 41.8% | OVCAR-3 ovarian 30.7% | HS 578T breast 92.5% | NCI/ADR-RES ovarian 104% | T-47D breast 51.8% | BT-549 breast 63.8% | MDA-MB-435 melanoma 29.7% | SW-620 colon 49.9% | MCF7 breast 46.6% | HCT-116 colon 34.1% | HCC-2998 colon 49% | KM12 colon 25.5%

Cn1cc(C2=C(c3cccc4ccccc34)C(=O)NC2=O)c2cc(Br)ccc21
inactive: SR leukemia 60.8% | RPMI-8226 leukemia 121% | OVCAR-8 ovarian 95.9% | OVCAR-4 ovarian 124% | SK-OV-3 ovarian 90.3% | IGROV1 ovarian 94.9% | OVCAR-3 ovarian 104% | HS 578T breast 82% | NCI/ADR-RES ovarian 92.2% | T-47D breast 81.3% | MDA-MB-435 melanoma 95.7% | SW-620 colon 96.1% | MCF7 breast 84.3% | HCT-116 colon 71.3% | HCC-2998 colon 126% | KM12 colon 89.7%

CN1CCN(c2ccc(/C=C/C(=O)c3ccc(O)cc3)cc2)CC1
inactive: SR leukemia 101% | RPMI-8226 leukemia 102% | OVCAR-8 ovarian 95.9% | OVCAR-4 ovarian 89.5% | IGROV1 ovarian 105% | OVCAR-3 ovarian 106% | HS 578T breast 95.7% | NCI/ADR-RES ovarian 99.9% | T-47D breast 83.6% | BT-549 breast 97.7% | MDA-MB-435 melanoma 100% | SW-620 colon 99.5% | MCF7 breast 89.7% | HCT-116 colon 99.2% | HCC-2998 colon 102% | KM12 colon 101%
